Results filed as inconclusive are left out. Calls of active or inactive are those of the source. The call rests on the fitted dose curve; in most records, active means well fitted cell-killing curve with a large enough effect; inconclusive means small, poorly fitted or top-dose-only effect; inactive means flat fitted curve, though single readings scatter.
How the values were obtained:
[1] = Cell Viability - LYMP2-011 (AID 969); further: nearly all actives have a fitted effect of over 60% in size
Procedure, shortened: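 2500 cells/well in complete medium, compound-treated 24 h at 37 C. Viability read as intracellular ATP by CellTiter-Glo luminescence after 30 min at room temperature. AC50 from Hill fits of qHTS concentration-response data.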

[2] = Cell Viability - LYMP2-013 (AID 970); further: series mostly up to about 92 µM; nearly all actives have a fitted effect of over 55% in size
Procedure, shortened: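 Human lymphoblastoid LYMP2-013 cells, 2500/well, treated 24 h at 37 C in complete medium; viability as intracellular ATP by CellTiter-Glo luminescence after 30 min. AC50 from Hill fits of qHTS concentration-response.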

[3] = Cell Viability - LYMP2-015 (AID 971); further: nearly all actives have a fitted effect of over 55% in size
Procedure, shortened: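 LYMP2-015 human lymphoblastoid cells (2500/well) in complete medium, compound-treated 24 h at 37 C; viability read as cellular ATP by CellTiter-Glo luminescence after 30 min at room temperature. AC50 from Hill-equation fits of qHTS concentration-response data.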

[4] = Cell Viability - LYMP2-017 (AID 972); further: series mostly up to about 92 µM; nearly all actives have a fitted effect of over 55% in size
Procedure, shortened: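 LYMP2-017 human lymphoblastoid cells (2500/well) settled 5 hr at 37 C, then exposed to compound 24 hr at 37 C in complete medium. Viability taken as intracellular ATP by CellTiter-Glo luminescence after 30 min at RT; AC50 from Hill fits.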

[5] = Cell Viability - LYMP2-019 (AID 973); further: nearly all actives have a fitted effect of over 55% in size
Procedure, shortened: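 Human lymphoblastoid LYMP2-019 cells (2500/well) preincubated 5 h at 37 C, then treated 24 h at 37 C in complete medium. Viability by CellTiter-Glo ATP luminescence after 30 min at room temperature; AC50 from Hill fits.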

[6] = Cell Viability - LYMP2-021 (AID 974)
Procedure, shortened: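 Human lymphoblastoid LYMP2-021 cells, 2500/well in complete medium, treated 24 hours at 37 C. Intracellular ATP by CellTiter-Glo luminescence (30 min, RT); AC50 from Hill fits of concentration-response.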

[7] = Cell Viability - LYMP2-023 (AID 975)
Procedure, shortened: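 LYMP2-023 human lymphoblastoid cells, 2500/well, preincubated 5 hr at 37 C, then compound-treated 24 hr at 37 C in complete medium. CellTiter-Glo luminescence (ATP) after 30 min at room temperature; AC50 from Hill-equation fits; tetraoctylammonium bromide positive control.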

[8] = Cell Viability - LYMP2-025 (AID 976); further: series mostly up to about 92 µM
Procedure, shortened: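 Human lymphoblastoid LYMP2-025 cells, 2500/well, exposed 24 h at 37 C in complete medium in 1536-well qHTS. Viability as cellular ATP by CellTiter-Glo luminescence; AC50 from Hill fits of concentration-response data.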

[9] = Cell Viability - LYMP2-002 (AID 977);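 further: series mostly up to about 92 µM; compound exposure lasted 24 h at 37 °C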
Procedure, shortened: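 Human lymphoblastoid LYMP2-002 cells, 2500 per well, exposed to compounds for 24 h at 37 C in complete medium; viability read as intracellular ATP by CellTiter-Glo luminescence, AC50 from Hill fits.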

[10] = Cell Viability - LYMP2-006 (AID 978); further: series mostly up to about 92 µM; nearly all actives have a fitted effect of over 60% in size
Procedure, shortened: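 Human lymphoblastoid cells (LYMP2-006), 2500/well in complete medium, were treated with compound for 24 hr at 37 C. Cellular ATP was read by CellTiter-Glo luminescence after 30 min, and AC50 values came from Hill-equation fits of concentration-response data.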

[11] = Cell Viability - LYMP2-007 (AID 979);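 further: cells exposed to compound for 24 h before reading; nearly all actives have a fitted effect of over 60% in size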
Procedure, shortened: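 Human lymphoblastoid LYMP2-007 cells (2500/well) preincubated 5 h at 37 C, then treated 24 h at 37 C in complete medium. Viability by CellTiter-Glo ATP luminescence after 30 min at room temperature; AC50 from Hill fits.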

[12] = Cell Viability - LYMP2-008 (AID 980); further: nearly all actives have a fitted effect of over 60% in size
Procedure, shortened: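 LYMP2-008 lymphoblastoid cells (2500/well) plated 5 h, then treated 24 h at 37 C in complete medium. Viability read as intracellular ATP by CellTiter-Glo luminescence after 30 min at room temperature; AC50 from Hill fits.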

[13] = Cell Viability - LYMP2-010 (AID 981); further: nearly all actives have a fitted effect of over 55% in size
Procedure, shortened: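 Human lymphoblastoid LYMP2-010 cells (2500/well) treated 24 h at 37 C in complete medium; viability read as intracellular ATP by CellTiter-Glo luminescence. AC50 from Hill fits of concentration-response data; tetraoctylammonium bromide positive control.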

[14] = Cell Viability - LYMP2-012 (AID 982)
[15] = Cell Viability - LYMP2-014 (AID 983); further: series mostly up to about 92 µM; nearly all actives have a fitted effect of over 50% in size
Procedure, shortened: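 LYMP2-014 human lymphoblastoid cells, 2500/well, treated 24 h at 37 C in complete medium; viability by CellTiter-Glo ATP luminescence after 30 min at room temperature. AC50 from Hill fits of qHTS concentration-response; tetraoctylammonium bromide positive control.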

[16] = Cell Viability - LYMP2-016 (AID 984); further: nearly all actives have a fitted effect of over 55% in size
Procedure, shortened: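 Human lymphoblastoid LYMP2-016 cells, 2500 per well, treated with compounds for 24 h at 37 C. Viability read as intracellular ATP by CellTiter-Glo luminescence after 30 min at room temperature; AC50 from Hill fits of concentration-response.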

[17] = Cell Viability - LYMP2-018 (AID 985);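 further: compound exposure lasted 24 hr at 37 °C; nearly all actives have a fitted effect of over 50% in size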
Procedure, shortened: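 Human lymphoblastoid LYMP2-018 cells, 2500/well, settled 5 hr at 37 C then exposed to compound 24 hr at 37 C; intracellular ATP measured by CellTiter-Glo luminescence. AC50 from Hill-equation concentration-response fits.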

[18] = Cell Viability - LYMP2-020 (AID 986)
Procedure, shortened: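 Human lymphoblastoid LYMP2-020 cells (2500/well) preincubated 5 h at 37 C, then treated 24 h at 37 C. Viability measured as intracellular ATP by CellTiter-Glo luminescence after 30 min at room temperature; AC50 from Hill fits.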

[19] = Cell Viability - LYMP2-022 (AID 987); further: nearly all actives have a fitted effect of over 55% in size
Procedure, shortened: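 LYMP2-022 lymphoblastoid cells (2500/well, complete medium) were treated with compounds for 24 hours at 37 C; intracellular ATP was then read by CellTiter-Glo luminescence after 30 min at room temperature. AC50 values were derived from Hill-equation fits.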

[20] = Cell Viability - LYMP2-024 (AID 988); further: nearly all actives have a fitted effect of over 60% in size
Procedure, shortened: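 Human lymphoblastoid LYMP2-024 cells (2500/well) rested 5 hr, then treated with compound for 24 hr at 37 C in complete medium. Viability was measured as intracellular ATP by CellTiter-Glo luminescence. AC50 values came from Hill-equation fits.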

[21] = Cell Viability - LYMP2-026 (AID 989); further: nearly all actives have a fitted effect of over 50% in size
Procedure, shortened: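 Human lymphoblastoid LYMP2-026 cells, 2500/well, exposed to compound 24 h at 37 C in complete medium. Viability as intracellular ATP by CellTiter-Glo luminescence; AC50 from Hill fits of qHTS concentration-response.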

[22] = Cell Viability - LYMP1-002 - Assay at 24 hr (AID 993)
Procedure, shortened: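 Human lymphoblastoid LYMP1-002 cells (2500/well) treated 24 h at 37 °C; viability as intracellular ATP by CellTiter-Glo luminescence. Tetraoctylammonium bromide as positive control; AC50 from Hill-equation fits of qHTS concentration-response.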

Measured: outcome

CN(C)CCOC(c1ccccc1)c1ccccc1 (tested in a mixture with another compound)
inactive: [1] | [2] | [3] | [4] | [5] | [6] | [7] | [8] | [9] | [10] | [11] | [12] | [13] | [14] | [15] | [16] | [17] | [18] | [19] | [20] | [21] | [22]
